SARS PLpro yeast – qHTS of Yeast-based Assay for SARS-CoV PLP; S. cerevisiae expressing SARS-CoV PLpro, growth rescue; Potency, µM (titrated, usually from 32.9 µM), hits mostly activators; actives 0.19% (n = 330,000); AID 485353, 2010; calls by dose curve; note: nearly all actives have a fitted effect of over 55% in size
LASV entry inh – qHTS for Inhibitors of binding or entry into cells for Lassa Virus; Potency, µM (doses to about 37.9 µM), usual class: inhibitors; Lassa virus pseudotype entry inhibition, cell reporter; actives 1.2% (n = 300,000); calls by dose curve; tested in HEK293 cells; note: nearly all actives have a fitted effect of over 50% in size
HCMV inh – qHTS Assay for inhibitors of the human cytomegalovirus (HCMV) | AID 1259415, 2018 | actives 4.5% (n = 410,000) | activity change, negative = inhibition, % at 57.5 µM | HFF cells, HCMV-luciferase reporter, 72 h; hits give low values; in the data active = activity change below about -60%; inconclusive = no clear call, values can overlap the other calls; inactive = above about -39%
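Inhibition of viral replication was scored as loss of reporter luminescence in HFFs infected with HCMV-luciferase (MOI 1 PFU/cell) for 72 h; compounds tested at 2 doses, normalized to buffer and Salinomycin controls.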
MARV entry inh – qHTS for inhibitors of binding or entry into cells for Marburg Virus; Marburg virus pseudotyped entry inhibition, cell reporter; Potency, µM (titrated, usually from 37.8 µM), most hits filed as inhibitors; actives 1.8% (n = 300,000); AID 540276, 2011; calls by dose curve; tested in HEK293 cells
HCV inhibitor – qHTS Assay for Inhibitors of Hepatitis C Virus (HCV) | Huh7.5.1 HCVcc-Cre infection, luciferase reporter, 44 h | Potency, µM (highest dose often 41.8 µM), most hits filed as inhibitors | actives 3.4% (n = 340,000); active = well fitted inhibition curve with a large enough effect; inconclusive = small, poorly fitted or top-dose-only effect, or another doubt; inactive = no such curve, though single readings can be large or run the other way
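After 44 h co-culture of compound, cells and HCVcc-Cre (~0.5 moi), substrate is added for 15 min at room temperature and luciferase measured over 15 sec. Cells were seeded at 1,000/well and pre-cultured 4 h.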
FMDV antiviral – High Throughput Screening for Foot and Mouth Disease Virus Antivirals; Potency, µM (titrated, usually from 57.9 µM), most hits filed as inhibitors; actives 1.2% (n = 410,000); FMDV antiviral cell-based qHTS; AID 1159524, 2015; calls by dose curve; tested in HEK293T cells; note: read-out not given here; nearly all actives have a fitted effect of over 45% in size
Each line names hits and unclear results; the compound was inactive in the other large screens. Hits are enriched below; roughly 8% of the tested compounds scored in any of these assays.

C=CCN1C(=O)[C@@]2(CC(C)=CC[C@@H](C)O2)c2c(Br)cccc21	none (no result: SARS PLpro yeast, LASV entry inh, HCMV inh, HCV inhibitor, FMDV antiviral)
Cc1[nH]n(-c2ccc([N+](=O)[O-])cc2)c(=O)c1C=NCC1CCCO1 (stereo not given)	none
Oc1ccccc1Nc1nc(NCc2ccccc2)c2ccccc2n1	LASV entry inh inconclusive, HCMV inh inconclusive, MARV entry inh inconclusive, HCV inhibitor 11µM, FMDV antiviral inconclusive
O=C1[C@H]2[C@H]3[C@H](O)[C@H](O)C/C(=N\OCc4ccccc4)[C@H]3CC[C@H]2C(=O)N1C1CCCCC1	none (no result: SARS PLpro yeast, LASV entry inh, HCMV inh, HCV inhibitor, FMDV antiviral)
O=C(COc1coc(CN2CCN(c3ccccc3)CC2)cc1=O)Nc1ccc(F)cc1	HCMV inh -83, HCV inhibitor inconclusive
Cc1ccc(NC(=O)c2ccc(OC(F)F)cc2)cc1S(=O)(=O)N(C)C	HCMV inh -95, MARV entry inh inconclusive, HCV inhibitor 7.9µM, FMDV antiviral inconclusive
O=C(c1cc(C(F)(F)F)cc(C(F)(F)F)c1)N1CCC2(CCCN(c3ccccc3)C2)CC1	none (no result: SARS PLpro yeast, LASV entry inh, HCMV inh, MARV entry inh, HCV inhibitor)
O=C(Nc1cccc(Cl)c1)Nc1ccc2nccnc2c1	HCMV inh -77, HCV inhibitor inconclusive (no result: LASV entry inh, MARV entry inh)
COc1ccccc1[C@@]1(CC(=O)N2CCOCC2)CCO[C@@H](C(C)C)C1	none (no result: SARS PLpro yeast, LASV entry inh, HCMV inh, HCV inhibitor, FMDV antiviral)
S=C(Nc1cccc2ccccc12)NN1CCCCCC1	HCMV inh -62.5, MARV entry inh inconclusive (no result: SARS PLpro yeast)
CN(C)C(CNC(=O)CCc1nc2sc3c(c2c(=O)[nH]1)CCCC3)c1ccccc1 (stereo not given)	MARV entry inh 10µM, HCV inhibitor inconclusive
CC(C)(C)OC(=O)N1CCCC(C(=O)Nc2cccc(C(=O)NCCCCc3ccccc3)c2)C1 (stereo not given)	MARV entry inh inconclusive, FMDV antiviral inconclusive (no result: SARS PLpro yeast, LASV entry inh)
COc1ccccc1CNCc1cc(OC)c(OC)cc1OC	none
CCCCOC(=O)c1ccc(OC(=O)c2sc3ncn(Cc4cccc(F)c4)c(=O)c3c2C)cc1	none (no result: SARS PLpro yeast, MARV entry inh, HCV inhibitor)
CCn1cc2nc(SCc3cccc(C(F)(F)F)c3)n(Cc3ccc(C)cc3)c(=O)c2n1	none (no result: SARS PLpro yeast, MARV entry inh, HCV inhibitor)
COc1ccc(C(=O)OCC(=O)Nc2ccc(Cl)c(C(F)(F)F)c2)c(OC)c1OC	HCMV inh -62, HCV inhibitor inconclusive
O=C(N/N=C/c1cccc([N+](=O)[O-])c1)c1cccc2cc[nH]c12	none
Cc1ccc(C(OC(=O)c2ccco2)C(=O)NC2CCCCC2)cc1 (stereo not given)	HCMV inh -98
COc1cccc([C@@H]2NC(=O)CC=C[C@H](C)[C@H](c3cccc(OC)c3)NC(=O)CC=C[C@H]2C)c1	none (no result: SARS PLpro yeast, LASV entry inh, HCMV inh, HCV inhibitor, FMDV antiviral)
Cc1noc(C)c1CSCC(=O)Nc1nc(-c2ccc(F)c(F)c2)cs1	LASV entry inh inconclusive, MARV entry inh inconclusive, HCV inhibitor 12.6µM, FMDV antiviral 17.8µM
CCOC(=O)C1=C(C)NC2=C(C(=O)CCC2)C1c1cc(OC)ccc1OC (stereo not given)	none
CC1CCc2cc(F)ccc2N1C(=O)CSc1nnc2c(n1)[nH]c1ccccc12 (stereo not given)	LASV entry inh inconclusive, HCMV inh -76, MARV entry inh inconclusive, HCV inhibitor inconclusive, FMDV antiviral inconclusive
Cc1cccc(NC(=O)C2CCN(S(=O)(=O)c3cccc4nsnc34)CC2)n1	LASV entry inh inconclusive, FMDV antiviral inconclusive
NC(=O)C1CCCN(C(=O)Nc2cccc3ccccc23)C1 (stereo not given)	HCMV inh -64.1
CCC(C)c1ccc(-c2cc(C(=O)OCC(=O)Nc3cc(C)on3)c3ccccc3n2)cc1 (stereo not given)	LASV entry inh 1.6µM, MARV entry inh inconclusive
O=C(O)C(O)C(O)(Cc1ccc(O)cc1)C(=O)O (stereo not given)	none (no result: SARS PLpro yeast, LASV entry inh, HCMV inh, MARV entry inh, HCV inhibitor)
COc1ccc(O)c(C(=O)c2cnn(S(=O)(=O)c3ccc(C)cc3)c2)c1	HCMV inh -73.9 (no result: LASV entry inh, MARV entry inh)
CCCC(=O)N1c2nc(-c3ccco3)nn2C2(CCCCC2)[C@@H]2CCCC[C@@H]21	HCMV inh inconclusive, MARV entry inh inconclusive (no result: SARS PLpro yeast, HCV inhibitor)
COc1ccc(-n2c(=O)c3ccc(C(=O)NCc4ccc(C)cc4)cc3n(CC(=O)Nc3ccc(C)cc3)c2=O)cc1	HCMV inh -71 (no result: SARS PLpro yeast, HCV inhibitor)
COc1ccc(/C=N/Nc2cc(N3CCCC3)nc(N3CCCC3)n2)cc1	LASV entry inh 3.16µM, HCMV inh -76.1, MARV entry inh inconclusive, HCV inhibitor 7.08µM, FMDV antiviral inconclusive
O=C(CSc1nc2ccccc2c(=O)n1-c1ccc(F)cc1F)Nc1ccc2c(c1)CCC2	LASV entry inh inconclusive, HCMV inh -72, MARV entry inh inconclusive, HCV inhibitor inconclusive
COc1ccc(/C=C2\SC(=S)N(CCC(=O)Nc3cccc(O)c3)C2=O)cc1OC	none

Screening results deposited in PubChem by National Center for Advancing Translational Sciences (NCATS).
